PubChem BioAssay (NCI)
About 83,000 compounds went through this panel and 20% of them were active in at least one assay; those are over-represented in the sample as a whole.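 Values shown are percent growth following 48 h exposure of cells in 96-well plates to a single concentration of compound; below 10 was considered active.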 Active and inactive are the calls of the source.

What was measured:
Test in all cases: NCI-60 one-dose screen, 48 h (100 = growth as untreated, 0 = no growth, -100 = all killed)
Conditions in all cases: 10 µM unless noted
[1] = tested on: SK-MEL-2 melanoma
[2] = tested on: EKVX NSCLC
[3] = tested on: SN12C renal
[4] = tested on: UO-31 renal
[5] = tested on: TK-10 renal
[6] = tested on: ACHN renal
[7] = tested on: CAKI-1 renal
[8] = tested on: A498 renal
[9] = tested on: CCRF-CEM leukemia
[10] = tested on: MOLT-4 leukemia
[11] = tested on: SR leukemia
[12] = tested on: RPMI-8226 leukemia
[13] = tested on: OVCAR-8 ovarian
[14] = tested on: OVCAR-5 ovarian
[15] = tested on: OVCAR-4 ovarian
[16] = tested on: SK-OV-3 ovarian
[17] = tested on: IGROV1 ovarian
[18] = tested on: OVCAR-3 ovarian
[19] = tested on: NCI/ADR-RES ovarian

Measured: growth

CC1=C(C(=O)OC(C)C)C(c2cccc(O)c2)NC(=S)N1 (centres undefined)
inactive: [1] 111% | [2] 99.6% | [3] 102% | [4] 92% | [5] 104% | [6] 98.1% | [7] 89.9% | [8] 125% | [9] 98.6% | [10] 96.1% | [11] 90.7% | [12] 88.9% | [13] 104% | [14] 104% | [15] 98% | [16] 97.9% | [17] 110% | [18] 120% | [19] 105%

Cc1ccc2c(N)c(C(=O)Nc3ccc(OC(F)(F)F)cc3)sc2n1
inactive: [1] 67.4% | [2] 26.9% | [3] 70.2% | [4] 56.2% | [5] 95.4% | [6] 61.2% | [7] 55.8% | [8] 119% | [9] 64.8% | [10] 63.1% | [11] 56.5% | [12] 46.9% | [13] 76.2% | [14] 84.5% | [15] 52.1% | [16] 68.2% | [17] 61.5% | [18] 83% | [19] 52.4%

Clc1cccc(Cl)c1/C=C/c1cc(/C=C/c2ccc(Br)cc2)c2ccccc2n1
inactive: [1] 123% | [2] 89.8% | [3] 93.2% | [4] 70.2% | [5] 126% | [6] 100% | [7] 73.4% | [8] 142% | [9] 85% | [10] 84.8% | [11] 92.4% | [12] 86.6% | [13] 101% | [14] 97.4% | [15] 93.8% | [16] 98.2% | [17] 96.6% | [18] 111% | [19] 95.5%

CC(=O)Nc1cccc(Nc2nc(NCc3ccccc3)c3ccccc3n2)c1
active: [1] -89.2% | [2] -97.6% | [3] -90.2% | [4] -98.5% | [5] -96.7% | [6] -100% | [7] -94.8% | [8] -99.3% | [9] -13.8% | [10] -61% | [11] -45.3% | [12] -38.3% | [13] -73.6% | [14] -98.4% | [15] -73.2% | [16] -96.2% | [17] -94.1% | [18] -79.3% | [19] -65%

COc1ccc2nc(Nc3cccc(NC(=O)c4ccc(CN5CCCN(C)CC5)c(C(F)(F)F)c4)c3)ccc2c1
active: [1] -74.5% | [2] -98.5% | [3] -65.9% | [4] -66.9% | [5] -81.1% | [6] -91.5% | [7] -65.2% | [8] -53.3% | [9] -43.6% | [10] -4.91% | [11] 4.09% | [12] -31.7% | [13] 2.26% | [14] -84.5% | [15] -94.4% | [16] -62.4% | [17] -56.4% | [18] -48.8% | [19] -43.1%

N#Cc1c(-c2cccc(Cl)c2Cl)cc(-c2c[nH]c3ccccc23)[nH]c1=O
inactive: [1] 87.7% | [2] 53% | [3] 53.6% | [4] 43.1% | [5] 108% | [6] 59% | [7] 53% | [8] 128% | [9] 33.1% | [10] 41% | [11] 42.3% | [12] 44.4% | [13] 72.5% | [14] 83.9% | [15] 75.2% | [16] 94.4% | [17] 71% | [18] 86.1% | [19] 76.5%

N#Cc1c(-c2ccc(Cl)cc2)nc2n[nH]c(-c3ccc(Cl)cc3)c2c1-c1ccc(C(F)(F)F)cc1
active: [1] -66.9% | [2] -10.5% | [3] -5.91% | [4] -1.42% | [6] 2.15% | [7] -20.1% | [9] -7.76% | [11] -21.8% | [12] -2.57% | [14] -41.8% | [15] 2.98% | [16] 3.06% | [17] -15% | [18] -13.9% | [19] -24.5%
inactive: [5] 15.9% | [8] 50.5% | [10] 12.8% | [13] 16.2%

N#Cc1c(-c2ccccc2Cl)cc(-c2ccc3ccccc3c2)[nH]c1=O
active: [3] 0.758% | [4] 0.793% | [5] -0.132% | [6] 9.07% | [8] -29.6% | [15] -46% | [18] -7.55%
inactive: [1] 95.4% | [2] 41.1% | [7] 25.1% | [9] 56.8% | [10] 56.1% | [11] 48.9% | [12] 61.5% | [13] 12.2% | [14] 44.1% | [16] 52.1% | [17] 48.2% | [19] 13.4%

C=C1CC[C@@H]2[C@]3(C)COC(c4cn[nH]c4-c4ccc(OC)cc4)O[C@@H]3CC[C@@]2(C)[C@@H]1C/C=C1/C(=O)OCC1O (some centres undefined)
inactive: [8] 50.2% | [17] 17.1% | [19] 16.7%
active: [1] -42.2% | [2] -59.8% | [3] -14.3% | [4] -44.2% | [5] 5.62% | [6] 3.82% | [7] -23.4% | [9] 0.599% | [10] 8.3% | [11] -29.9% | [12] -27% | [13] -3.29% | [14] -27.1% | [15] 3.78% | [16] 6.09% | [18] 5.62%

C=C1CC[C@@H]2[C@]3(C)COC(c4cn[nH]c4-c4ccccc4)O[C@@H]3CC[C@@]2(C)[C@@H]1C/C=C1/C(=O)OCC1O (some centres undefined)
inactive: [1] 73.8% | [3] 21.9% | [6] 11% | [7] 11.4% | [8] 137% | [13] 33% | [14] 22.6% | [15] 11.5% | [16] 107% | [17] 30.6% | [18] 34.7% | [19] 37.8%
active: [2] -45.2% | [4] -0.824% | [5] -8.55% | [9] 2.72% | [10] 4.6% | [11] -18.9% | [12] -28.6%

CC1=C(C(=O)c2ccccc2)C(c2cccc3ccccc23)n2c(nc3ccccc32)N1 (centres undefined)
inactive: [1] 106% | [2] 58.4% | [3] 75.3% | [4] 81.8% | [5] 83.8% | [6] 88.5% | [7] 55.7% | [8] 153% | [9] 55.9% | [10] 52.3% | [11] 43.7% | [12] 83.9% | [13] 38.3% | [14] 68.4% | [15] 75.6% | [16] 57.4% | [17] 86.5% | [18] 59% | [19] 43.3%

CC1=C(C(=O)OCc2ccccc2)C(c2c(O)cc(O)cc2O)n2c(nc3ccccc32)N1 (centres undefined)
inactive: [1] 58% | [2] 54.4% | [3] 74.8% | [4] 46.4% | [5] 87.9% | [6] 46.6% | [7] 39.4% | [8] 102% | [9] 38.1% | [10] 60.6% | [11] 18.5% | [12] 81.9% | [13] 77.9% | [14] 73.6% | [15] 84% | [16] 44.4% | [17] 51% | [18] 33.6% | [19] 31%

Nc1cc2ccccc2c(=O)n1NC(=O)c1ccc(I)cc1
inactive: [1] 102% | [2] 94.2% | [3] 107% | [4] 92% | [5] 115% | [6] 106% | [7] 83.6% | [8] 103% | [9] 97.8% | [10] 99.2% | [11] 88.3% | [12] 98% | [13] 101% | [14] 98.1% | [15] 100% | [16] 91.9% | [17] 106% | [18] 104% | [19] 101%

O=C1Nc2cc(Cl)ccc2/C1=C/c1cccc(OCc2ccccn2)c1
inactive: [1] 41% | [2] 15% | [4] 29.7% | [5] 35.5% | [6] 16.9% | [7] 16.8% | [8] 123% | [15] 49.1% | [16] 52.1% | [17] 17.2% | [18] 23.5%
active: [3] -15% | [9] 2.33% | [10] 4.01% | [11] -0.484% | [12] -5.52% | [13] -21% | [14] -7.05% | [19] -16.7%

CCOC(=O)C1=C(N)N(c2ccccc2)C2=C(C(=O)CC(C)(C)C2)C1c1cccc(Cl)c1Cl (centres undefined)
inactive: [1] 86.5% | [2] 57.5% | [3] 63% | [4] 75.5% | [5] 95.2% | [6] 57.9% | [7] 47.4% | [8] 128% | [9] 54.8% | [10] 39.5% | [11] 56.3% | [12] 50.7% | [13] 59.4% | [14] 87.6% | [15] 65.8% | [16] 82% | [17] 83.6% | [18] 87.4% | [19] 51%

N#Cc1c(-c2cccnc2)cc(-c2ccc3ccccc3c2)[nH]c1=O
inactive: [1] 110% | [2] 87.1% | [3] 74.3% | [4] 79% | [5] 109% | [6] 90.2% | [7] 89.7% | [8] 111% | [9] 82% | [10] 91.5% | [11] 73.7% | [12] 51.5% | [13] 78% | [14] 106% | [15] 64.6% | [16] 112% | [17] 97.6% | [18] 102% | [19] 75.3%
